Reference: PubChem BioAssay AID1347165 (National Center for Advancing Translational Sciences (NCATS), 2019)
Among all 220,000 compounds or so, about 5,700 (2.6%) were called active. Another 18% or so got no clear call; they are omitted. Calls come from the whole dose curve; as a rule, active = well fitted inhibition curve with a large enough effect; inconclusive = small, poorly fitted or top-dose-only effect; inactive = no such curve, though single readings can be large or run the other way. The sample as a whole holds a higher share of actives than the screen did.

Each molecule was assayed against Lysine-specific demethylase 5B (Homo sapiens) (UniProt Q9UGL1) (assay: Primary screen for KDM5B Histone Demethylases FDH-coupled qHTS). Details: FDH-coupled NADH fluorescence (FDH is formaldehyde dehydrogenase); series mostly up to 57.7 µM.
Chain of Lysine-specific demethylase 5B (Homo sapiens) (Q9UGL1 whole entry, looked up): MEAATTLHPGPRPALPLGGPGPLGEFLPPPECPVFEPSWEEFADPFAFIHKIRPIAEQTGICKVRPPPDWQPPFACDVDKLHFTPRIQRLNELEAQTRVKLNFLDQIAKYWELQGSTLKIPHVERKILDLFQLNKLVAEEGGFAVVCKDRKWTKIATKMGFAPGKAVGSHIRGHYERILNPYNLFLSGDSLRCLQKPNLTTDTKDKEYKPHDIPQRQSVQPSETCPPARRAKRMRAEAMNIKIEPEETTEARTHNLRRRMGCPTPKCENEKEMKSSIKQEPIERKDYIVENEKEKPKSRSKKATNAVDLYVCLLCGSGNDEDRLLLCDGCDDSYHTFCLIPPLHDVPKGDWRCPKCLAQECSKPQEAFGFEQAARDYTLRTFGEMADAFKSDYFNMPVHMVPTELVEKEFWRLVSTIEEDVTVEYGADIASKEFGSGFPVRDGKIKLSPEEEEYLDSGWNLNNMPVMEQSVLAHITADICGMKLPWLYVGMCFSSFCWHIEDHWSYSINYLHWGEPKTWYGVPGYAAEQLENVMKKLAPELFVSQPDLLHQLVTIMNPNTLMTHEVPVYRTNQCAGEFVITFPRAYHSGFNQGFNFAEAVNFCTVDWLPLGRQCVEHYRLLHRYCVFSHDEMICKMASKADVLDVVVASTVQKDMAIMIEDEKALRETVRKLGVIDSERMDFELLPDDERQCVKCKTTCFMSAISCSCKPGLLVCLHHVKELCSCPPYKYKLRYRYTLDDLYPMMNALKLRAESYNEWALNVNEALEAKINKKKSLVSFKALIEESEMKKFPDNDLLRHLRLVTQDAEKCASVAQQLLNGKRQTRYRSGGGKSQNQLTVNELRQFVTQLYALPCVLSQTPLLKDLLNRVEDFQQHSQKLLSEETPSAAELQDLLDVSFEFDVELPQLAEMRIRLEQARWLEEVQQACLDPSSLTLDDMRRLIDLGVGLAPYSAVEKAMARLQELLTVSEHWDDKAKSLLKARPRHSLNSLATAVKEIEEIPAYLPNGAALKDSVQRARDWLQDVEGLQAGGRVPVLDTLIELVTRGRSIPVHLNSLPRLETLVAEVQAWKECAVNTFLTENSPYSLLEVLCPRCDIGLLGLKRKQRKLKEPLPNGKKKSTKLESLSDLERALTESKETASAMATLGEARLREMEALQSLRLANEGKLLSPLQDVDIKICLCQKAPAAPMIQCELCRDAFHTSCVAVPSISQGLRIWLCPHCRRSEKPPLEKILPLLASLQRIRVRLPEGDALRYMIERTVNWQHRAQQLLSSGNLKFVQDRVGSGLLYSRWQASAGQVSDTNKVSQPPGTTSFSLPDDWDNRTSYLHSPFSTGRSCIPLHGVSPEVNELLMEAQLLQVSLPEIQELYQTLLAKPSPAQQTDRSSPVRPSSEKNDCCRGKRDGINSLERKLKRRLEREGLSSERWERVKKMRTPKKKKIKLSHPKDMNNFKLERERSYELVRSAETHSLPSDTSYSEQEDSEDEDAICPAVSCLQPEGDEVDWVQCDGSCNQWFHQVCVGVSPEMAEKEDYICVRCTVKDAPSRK
Procedure, shortened: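 Measured: NADH fluorescence change, 30 min, RT. System: KDM5BΔAP 200 nM final, H3K4me3 peptide, α-KG, Fe(II), ascorbate, NAD⁺ plus FDH, pH 7.5 HEPES. Compounds: titrated, 10 min pre-incubation with enzyme.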
Note: nearly all actives have a fitted effect of over 70% in size.
Potency is the fitted concentration of half-maximal effect.

Potency, active:
COc1ccc(-c2ncc3c(n2)OCCN(CC2CC2)C3=O)cc1 35.5 µM, CCOc1ccc(-c2cc3c(=O)n(CCNC(=O)c4ccc(OC)cc4C)ccn3n2)cc1 28.2 µM, Cc1nn(-c2ccc(C(C)(C)C)cc2)c(C)c1[C@@H]1C=C[C@@H](NC(=O)c2ccco2)C1 31.6 µM, CCc1nc2nccc(-c3ccco3)n2n1 28.2 µM, O=C1c2cc(N3CCOCC3)nc(-c3cccnc3)c2CN1C1COC1 31.6 µM, CN(C)C[C@@H]1CN(S(C)(=O)=O)C[C@H]1NC(=O)c1nn(C)c2ccccc12 28.2 µM, COc1ccc(-c2cc3c(=O)n(CCNC(=O)c4ccc(OC)cc4OC)ccn3n2)cc1 35.5 µM, Cc1ccc(NC(=O)c2cc3n(n2)CC(c2ccc4c(c2)OCO4)OC3)cc1C (centres undefined) 35.5 µM, Cc1noc(-c2cccn3c(CNC(=O)CCc4ccccc4)nnc23)n1 22.4 µM, COC[C@@H]1CN(c2ncccn2)C[C@H]1C(=O)Nc1ccncc1 20 µM, O=C(c1cc2cccnn2n1)N1CCOCC1 31.6 µM, CCc1ccc(NC(=O)Cn2ccn3nc4c(c3c2=O)CCCC4)cc1 20 µM, COc1cccc(CC(=O)NC2CCN(c3cc(-c4ccc(F)cc4)[nH]n3)C2)c1 (centres undefined) 7.94 µM, Cc1ccc(N2CCC(NC(=O)c3ccc4[nH]ccc4c3)C2=O)cc1C (centres undefined) 31.6 µM, c1ccc([C@@H]2CNC[C@H]2COCC2CC2)nc1 15.8 µM, CN1C[C@@H](NC(=O)c2ccc(C(C)(C)C)cc2)C[C@H]1c1nc(-c2ccc3ccccc3c2)no1 25.1 µM, COc1cccc(CN2CCN(C(=O)c3cnc4ccccn4c3=O)CC2=O)c1 28.2 µM, CCOC(=O)C(C)Oc1cccn2c(=O)c(-c3cc(C)n(-c4cccc(F)c4)n3)c(C)nc12 (centres undefined) 25.1 µM, CCc1noc(-c2cccn3c(CNC(=O)c4ccncc4)nnc23)n1 28.2 µM, Cc1noc(C)c1-c1nccc2c(=O)cc(N3CCOCC3)oc12 39.8 µM, CCOc1nccnc1NC1CCN(C(=O)c2cccnc2)CC1 28.2 µM, O=C(c1cccc2[nH]ccc12)N1CCC2(CC1)N=C(c1cccc(Br)c1)NO2 28.2 µM, CN(C)CCN(C)c1ccc(-c2nc(-c3ccccc3F)no2)cn1 28.2 µM, Cc1nc(N(C)C)ncc1C(=O)N[C@@H]1CCOC[C@H]1Oc1ccccn1 25.1 µM, COc1ccc(CNC(=O)c2cc3c(s2)CN(C2CC2)C3)cc1OC 11.2 µM, O=C(NC1CCN(c2cc(-c3ccc(Cl)cc3)[nH]n2)C1)c1c[nH]c2ccccc12 (centres undefined) 11.2 µM

Potency, inactive:
Fc1ccc(N2CCCN(CC3[C@H]4CNC[C@@H]34)CC2)cc1 (some centres undefined), O=c1cc(-c2cccnc2)oc2c(-c3ccccc3O)nccc12, COc1cccc(N2C(=O)NC(=NC3CCCC3)C23CCN(C(=O)c2ccc(C)cc2)C3)c1 (centres undefined), O=S(=O)(NCCc1cn2ccccc2n1)c1cc(Cl)ccc1Cl, CSc1ccccc1NC(=O)c1ccc(C)c(C)c1, COc1cccc(-c2cc(C3CCN(C(=O)Nc4ccccc4Cl)CC3)[nH]n2)c1, Cn1cnnc1-c1cccc(NC(=O)c2ccc3c(c2)OCO3)c1, CCN(CC)C(=O)[C@@H](C)C1CC[C@@]2(C)Cc3sc(N)nc3[C@@H](C)[C@@H]2[C@H]1O (some centres undefined), CN(C)C(=O)CN1C(=O)c2ccccc2C1c1cn(C)c2ccccc12 (centres undefined), COc1cc(CNCC(O)c2ccccc2)ccc1Oc1nnnn1-c1ccccc1 (centres undefined), O=c1[nH]c(C2CCN(Cc3ccccc3)CC2)nc2ccc(F)cc12, O=C(/C=C/c1ccccc1)Nc1cccc2c1CCCC2, O=C(OCc1nc2ccccc2o1)c1cc(F)cc(F)c1, CC(C)OCCC(=O)N1CCCC(CN2CCN(c3ccccn3)CC2)C1 (centres undefined), O=S(=O)(CCSc1nnc(-c2ccccc2)o1)c1ccc(Br)cc1, CC(C)(C)c1ccc(C(=O)NN=C2CCCCC2)cc1, CC(=O)N1CCN(C(=O)c2ccc3c(ccn3C)c2)CC1, COc1ccc(-n2c3c(cc(-c4ncnn4-c4ccc(C)cc4C)c2=O)C(=O)CC(C)(C)C3)cc1, CCn1nc(C(=O)Nc2ccc(I)cc2C)c2ccccc2c1=O, CCOc1ccc(CN(C)CC(O)COc2ccc(C)cc2C)cc1OC (centres undefined), Cc1nc(NC(C)C)sc1C(=O)Nc1ccccc1, CCc1cccc2c(C(=O)C(Nc3cccc(CO)c3)c3ccccc3)c[nH]c12 (centres undefined), CCCS(=O)(=O)N1CCC2(CC1)C(OC)C(=O)N2CC1CC1 (centres undefined), COc1ccc(C(=O)N2CCCC3(C2)C(=NC2CCCC2)NC(=O)N3c2cc(F)cc(F)c2)cc1 (centres undefined), O=C(Cn1ncn2nc(-c3cccs3)cc2c1=O)N1CCCCCC1, Cc1[nH]c2ccccc2c1C(=O)COc1ccc(C(N)=O)cc1, O=C(c1cc(-c2ccccc2)n[nH]1)N1CCN(c2ncccn2)CC1, O=C(OCc1nc2ccccc2o1)c1ccccc1Br, O=C(NC1CCN(c2cc(C(F)(F)F)ncn2)CC1)c1ccc(F)cc1, Cc1[nH]c(=O)[nH]c(=O)c1CCC(=O)Nc1nc(C(C)C)cs1, O=C1CCN(C(=O)c2nccc3ccccc23)CCOCCN1, CCN(C(=O)Cc1coc2ccc(C)cc12)c1ccccc1, COCc1nnc(NC(=O)C2c3ccccc3C(=O)N(C3CCCC3)C23CCCC3)s1 (centres undefined), CCc1ccc(C(=O)C(C)Sc2nc3ccccc3c(=O)n2CCC(=O)OC)cc1 (centres undefined), COc1cc(C2Nc3ccc(C)cc3[C@H]3OCCC[C@@H]23)cc(Cl)c1O (some centres undefined), Cc1ccc(-c2csc3c2NC(=O)CC3c2ccc(C)cc2)cc1 (centres undefined), COc1cccc(C(=O)N2CCC(C(NC(=O)c3ccccc3C)C(=O)NCC(C)C)CC2)c1 (centres undefined), CC(=O)c1ccc(NC(=O)COc2ccccc2-c2nc(-c3ccccc3)no2)cc1, Cc1ccnc(N2CCCC(C(=O)NC3CC3)C2)n1 (centres undefined), O=C(NC1C[C@H]2CC[C@@H](C1)N2S(=O)(=O)c1ccc2c(c1)OCCO2)c1ccc(F)cc1 (some centres undefined), O=C(NCC1CC1)c1nc2c(o1)CCN(CCc1ccccc1)CC2, Cn1cnnc1C1CCCN(S(=O)(=O)N2CCCCC2)C1 (centres undefined), Brc1ccc(-c2noc(-c3ccccc3)n2)o1, Cn1c(=O)[nH]c(=O)c2c1nc(N1CCNCC1)n2CC(N)=O, Cc1ccc(-c2nc(C#N)c(NCCCn3ccnc3)o2)cc1, O=C(Nc1cccnc1)c1ccc2c(c1)OCCN(Cc1ncccn1)C2, CCOc1ccc(-c2nc(Cn3nnc(C(=O)NCc4ccc(Cl)cc4)c3N)c(C)o2)cc1OC, CC(C)C1=NOC2(CCN(C(=O)c3ccccc3F)C2)C1 (centres undefined), Cc1cccc(OCc2nn3c(CN4CCOCC4)nnc3s2)c1, C=CCOc1cccc(NC(=O)c2ccccc2Cl)c1, CN(C)C(=O)c1nc(-c2cccnc2)c2ccccn12, COc1ccc(OC2CN(CC3CCCCC3)C2)cc1, CN(C)Cc1cn2c(=O)n(C)cc(-c3cccc(OCc4ccccc4)c3)c2n1, O=C(O)CC1(CC(=O)NC2CCN(Cc3ccccc3)CC2)CCCC1, O=Cc1cccc(-c2cc(F)cc(F)c2)c1, O=c1oc2ccc(F)cc2cc1S(=O)(=O)N1CCCCCC1, COc1cc2c(C(=O)N(C)c3cc(Cl)ccc3OC)cn(C)c(=O)c2cc1OC, COP(=O)(OC)c1nc(-c2cccs2)oc1NCc1ccc(C)cc1, COc1ccc(-c2cc(N3CCC(NC(=O)c4ccc5c(c4)OCO5)CC3)n[nH]2)cc1, COc1ccc(CN(C)C(=O)c2nn(C)c(=O)c3ccccc23)cc1F, COc1ccc2[nH]c3c(c2c1)CCNC31CCN(C(=O)c2ccccc2)CC1, O=C(CSc1nc2ccccc2nc1N1CCCC1)N1CCN(c2ccccc2)CC1, COc1ccc(CN2CC(Oc3ccc(OC)cc3)C2)cc1, COc1ccc(C(=O)Nc2cccc(-c3nnc4n3CCCC4)c2)cc1, O=C(O)CCC(=O)NC1CC2(CCN(C(=O)c3ccccc3)CC2)c2ccccc21 (centres undefined), CCc1cc(=O)oc2c(C)c(OCC(=O)NCCN3CCOCC3)ccc12, Cc1ccc(C(=O)N2CCC3(CC2)NC(=O)N(Cc2ccc(F)cc2)C3=O)cc1, CC(C)Oc1ccc(/C(O)=C2\C(=O)C(=O)N(c3nccs3)C2c2cccc(Br)c2)cc1 (centres undefined), COCC1CN(C(C)=O)CC12CCN(C(=O)NCc1cccc(OC)c1)CC2 (centres undefined), CN(C)[C@@H]1CN(C(=O)c2cccn2C)CC[C@@H]1CO, COc1ccc(S(=O)(=O)NCCc2noc(-c3ccncc3)n2)cc1, CCn1cc(C(=O)N2C[C@@H](COCC3CC3)[C@H](c3ccccn3)C2)cn1, O=C(c1ccc2[nH]ccc2c1)N1CCC(N2CC(OCC3CC3)C23CCOCC3)CC1 (centres undefined), COc1ccc(-c2[nH]ncc2CN2CCCC(C(=O)NCc3ccccc3)CCNC(=O)CC2)cc1 (centres undefined), CCCCS(=O)CC(O)CCl (centres undefined), C=CCNC(=O)N1CC[C@@H](CC(=O)O)[C@@H](CC2=NCCc3ccc(C)cc32)C1, CCCCN(CCCC)c1nc2ccccc2nc1C(C#N)C(=O)OC(C)C (centres undefined), COc1ccc(C(=O)OCC(=O)NCC(F)(F)F)cc1, NC(=O)c1ccc(NC(=O)CCc2ncc(-c3ccc(F)cc3)o2)cc1, O=C(COc1ccccc1)N1CC2(C1)CN(Cc1ccc(Cl)cc1)C(=O)O2, Cc1ccc(NC(=O)c2cn3c4c(ccc(Cl)c4c2=O)OC(C)C3)cc1C (centres undefined), Cn1cc(-c2ccccc2)cc1C(=O)NCc1ccc(N2CCOCC2)cc1, O=C(c1ccccc1F)N1CCN(C(=O)c2c[nH]c3ccccc23)CC1
